Lassa entry inh: blocks Lassa virus binding to or entry into cells; Lassa virus pseudotype entry inhibition, cell reporter; Potency, µM (doses to about 37.9 µM), for inactives: at the highest dose activity change, negative = inhibition, hits mostly inhibitors; 1.2% of 300,000 active; AID 540256; calls by dose curve; tested in HEK293 cells; note: potency is the fitted concentration of half-maximal effect; nearly all actives have a fitted effect of over 50% in size
Marburg entry inh: blocks Marburg virus binding to or entry into cells; Marburg virus pseudotyped entry inhibition, cell reporter; Potency, µM (series often up to 37.8 µM), for inactives: at the top dose activity change, negative = inhibition, most hits filed as inhibitors; 1.8% of 300,000 active; AID 540276; calls by dose curve; tested in HEK293 cells; note: potency is the fitted concentration of half-maximal effect
HCMV antiviral: human cytomegalovirus inhibition. HFF cells, HCMV-luciferase reporter, 72 h; hits give low values. activity change, negative = inhibition, % at 57.5 µM. 4.5% of 410,000 active; in the data active = activity change below about -60%; inconclusive = no clear call, values can overlap the other calls; inactive = above about -39%
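After 16 h attachment at 37C, HFF cells received test compound and HCMV-luciferase (1 PFU/cell); reporter luminescence read 72 h later, data normalized against buffer-only and known inhibitor Salinomycin.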
FMDV antiviral: antivirals against foot and mouth disease virus; AID 1159524; Potency, µM (series often up to 57.9 µM), for inactives: top-dose activity change, negative = inhibition, actives largely listed as inhibitors; FMDV antiviral cell-based qHTS; 1.2% of 410,000 active; calls by dose curve; tested in HEK293T cells; note: read-out not given here; potency is the fitted concentration of half-maximal effect; nearly all actives have a fitted effect of over 45% in size
* marks the source's active call; other numbers are inactive results; u = inconclusive; x = not tested or not shown; [ ] = another dose, or the depositor's remark. Compounds with a hit are over-represented: about 6.2% of the library has one in this group of screens. % is set by controls: 0 for no effect and ±100 for the full control effect.

SMILES	Lassa entry inh	Marburg entry inh	HCMV antiviral	FMDV antiviral
O=C(NCc1ccco1)c1ccc2c(c1)N(Cc1ccc(Cl)cc1)C(=O)c1ccccc1S2	-27%[46.1 µM]	x	-37	-3%
Cn1c(C(=O)N2CCCC2)cc2c(=O)n(C)c3ccccc3c21	x	x	-7	-2%
CCCCOc1ccc(CN2CCCCC2)cc1	11%	u	-12	x
O=C(O)c1cnn(-c2nc(-c3cccc([N+](=O)[O-])c3)cs2)c1C(F)(F)F	x	x	-94*	4%
O=C(NC1CCCCCC1)c1ccc(=O)n(Cc2ccccc2)n1	x	x	-66*	-18%
COc1ccc(OC)c(CCNC(=O)Cn2ccc3cc(S(=O)(=O)N4CCCCC4)ccc32)c1	u	x	-27	u
CCOc1ccc(-c2cc3nc(C4CCN(C(=O)OC(C)(C)C)CC4)c(C(=O)Nc4ccc(C)c(F)c4)cn3n2)cc1	18%[46.1 µM]	u	-93*	0%
Cc1c(C=C2C(=O)c3ccccc3C2=O)cc(C#N)n1C	x	x	x	-18%
COc1ccc(C(=O)CCN2CCCCCC2)cc1	-24%	-4%	14	-19%
O=C(Nc1ccc(Cl)cc1)C1CCCCN1S(=O)(=O)c1ccccc1 (stereo not given)	-18%	u	-101*	u
N[C@@H]1CCc2cc(O)c(O)cc2C1	x	5%	x	x
CC(=O)c1ccc(C(=O)Nc2ccc(N3CCOCC3)cc2)cc1	0%	16%	16	-15%
Cc1c(C(=O)OCC(=O)c2c(N)n(CC(C)C)c(=O)n(C)c2=O)oc2ccccc12	-23%	10µM*	-64*	u
Cn1c(=O)[nH]c(=O)c2[nH]c(N(Cc3ccccc3)Cc3ccccc3)nc21	u	-3%[46.1 µM]	75	40µM*
CS(=O)(=O)N1CCN(c2ccccc2NC(=O)CSc2ccc(Cl)cc2)CC1	-20%	u	-11	u
O=C(Nc1ccncc1)Nc1cccc(Cl)c1	x	x	14	6%
COC(=O)c1c(C)oc2ccc(N(C(=O)c3ccncc3)S(=O)(=O)c3cc(C)ccc3C)cc12	u	-29%[46.1 µM]	-65*	-9%
O=C(NC1CCCCC1)c1ccc(CSc2nc3ccncc3n2Cc2ccccc2)cc1	0%[46.1 µM]	-19%[46.1 µM]	-1	-6%
NC(=O)c1nnn(Cc2cc(Cl)c(C(=O)c3ccc(Cl)cc3)c(Cl)c2)c1N	x	x	-91*	u
COc1ccccc1OCC(=O)Nc1cccc(-c2nnc(-c3ccco3)o2)c1	u	6.3µM*	121	-17%
Cc1cccc(N(C(=O)CNC(=O)c2ccco2)C(C(=O)NC2CCCCC2)c2cccnc2)c1 (stereo not given)	-22%	25%[46.1 µM]	-16	-10%
CON	x	x	x	0%
O=C(c1ccc2ccccc2c1)C1CCCN(C(=O)CN2C(=O)CSC2=O)C1 (stereo not given)	18%[46.1 µM]	17%[46.1 µM]	-68*	11%
O=[N+]([O-])c1c(Nc2ccc(O)cc2)cc(Cl)c2nonc12	x	x	-100*	22µM*
Cc1occc1C(=O)Nc1cccc(-c2nc(CNC(=O)c3ccc(N4CCCCC4)cc3)c(C)o2)c1	x	x	x	20%
SMILES	Lassa entry inh	Marburg entry inh	HCMV antiviral	FMDV antiviral
OCCCNCc1cc2cc3c(cc2nc1N1CCN(c2cccc(Cl)c2)CC1)OCO3	x	x	x	1%
Cn1c(=O)c2c(nc(NCCNC(=O)c3ccco3)n2Cc2ccc(Cl)cc2Cl)n(C)c1=O	u	-5%	-74*	14%
CN(C)C(=S)SSC(=S)N(C)C	x	x	-99*	0%
COc1ccccc1C(=O)NNC(=S)NC(=O)c1cccs1	x	x	-78*	x
O=C(NCc1ccc(Cl)cc1)C(=O)c1cn(CC(=O)N2CCOCC2)c2ccccc12	x	x	-87*	-10%
COc1cc(S(=O)(=O)NCc2ccncc2)ccc1Br	u	u	-70*	-23%
Fc1ccccc1N1CCN(c2ncnc3onc(-c4ccc(Cl)cc4)c23)CC1	u	-16%[46.1 µM]	-9	u
CCCOc1ccc(C(O)C(CN2CCOCC2)c2ccccc2)cc1 (stereo not given)	-20%	-6%	u	-22%
COc1ccc(-c2ccc3c(c2)S(=O)(=O)c2cccc(C(=O)NCCOc4ccccc4Cl)c2C3=O)cc1OC	x	x	-98*	-13%
COc1ccccc1CNS(=O)(=O)c1cc(C(=O)Nc2cccc(C(F)(F)F)c2)ccc1F	u	x	-67*	-24%
COc1cc(C(=O)n2nc(-c3ccco3)nc2NCc2ccc(Cl)cc2)cc(OC)c1OC	u	u	28	24%
COc1cccc(/C=N/Nc2ccnc(=O)[nH]2)c1O	u	u	-94*	-11%
COC(=O)c1c(OC)cc2c(c1C)Oc1c(Cl)c(OC(C)=O)c(Cl)c(C)c1C(=O)O2	x	x	x	-16%
CN1CCN(c2ccccc2NC(=O)c2cccc([N+](=O)[O-])c2)CC1	x	x	10	-3%
c1ccc(COc2ccc(-c3cc4nc(NCc5ccc6c(c5)OCO6)ccn4n3)cc2)cc1	x	x	-64*	-29%
